Some test systems named below: T-47D breast; BT-549 breast; MDA-MB-435 melanoma; SW-620 colon; MCF7 breast; HCT-116 colon; HCC-2998 colon; KM12 colon.
Common to all, as to test: NCI-60 one-dose screen, 48 h (100 = growth as untreated, 0 = no growth, -100 = all killed)
Common to all, as to conditions: 10 µM unless noted

Structures are written as SMILES. About 83,000 compounds went through this panel and 20% of them were active in at least one assay; those are over-represented in the sample as a whole.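 Results are percent growth after 48 hours of single-concentration exposure. 100 means growth as in untreated cells, lower positive values show inhibition; negative values down to -100 show cell death.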 Unmarked numbers belong to inactive results. The source made the active and inactive calls. Rule for the calls: active = growth percent below 10; inactive = the rest.

Drawing on PubChem BioAssay (NCI), this text covers growth for 16 compounds.

As for `c1ccc2nc(N/N=C3\CCCCC3C3CCCCC3)ccc2c1` (stereo not drawn), the growth in the experiment on T-47D breast is 40.4%; with BT-549 breast, 61%; in the experiment on MDA-MB-435 melanoma, 78.8%; with SW-620 colon, 44.2%; in the experiment with MCF7 breast, 58.1%; with HCT-116 colon it was 6.79% (active). Further, the growth with HCC-2998 colon was 64.2%; with KM12 colon, 38.4%.

`N=C1c2nc3n(c2C(=O)c2nc4n(c21)CCCCC4)CCCCC3`: the growth in the experiment on T-47D breast is 116%; with BT-549 breast, 110%; in the experiment on MDA-MB-435 melanoma, 111%; with SW-620 colon, 105%; in the experiment with MCF7 breast, 94.5%; with HCT-116 colon it was 107%. Besides, the growth was 112% in the experiment with HCC-2998 colon and 106% with KM12 colon.

Turning to `O=C1c2cc3c(cc2-c2c1c1ccc(Cl)cc1c(=O)n2CCCNCCO)OCO3`, the growth was -67.1% (active) in the experiment on T-47D breast; -63.7% (active) with BT-549 breast; -85% (active) in the experiment on MDA-MB-435 melanoma; -73.2% (active) in the experiment with SW-620 colon; -73.1% (active) in the experiment on MCF7 breast; -74.2% (active) in the experiment on HCT-116 colon. The growth with HCC-2998 colon is -89% (active); in the experiment on KM12 colon it was -78.4% (active).

Take `Cn1cc(NC(=O)Nc2cc(C(=O)O)n(C)c2)cc1C(=O)O`: the growth with T-47D breast was 107%; with BT-549 breast, 125%; with MDA-MB-435 melanoma, 115%; in the experiment with SW-620 colon, 96.3%; in the experiment on MCF7 breast, 116%; in the experiment with HCT-116 colon, 102%. In addition, the growth is 107% in the experiment with HCC-2998 colon and 98.6% in the experiment with KM12 colon.

For the compound `c1ccc(-c2n(Cc3ccc4ccccc4c3)cc[n+]2Cc2ccc3ccccc3c2)cc1`, the growth is -0.722% (active) with T-47D breast; -77.5% (active) in the experiment with BT-549 breast; -73.2% (active) with MDA-MB-435 melanoma; -50.7% (active) with SW-620 colon; -65.8% (active) with MCF7 breast; -91.6% (active) with HCT-116 colon. For the same compound, the results for the growth in the experiment with HCC-2998 colon and in the experiment on KM12 colon were -59.9% (active) and -81.5% (active), respectively.

For `O=C1/C(=C/c2cccc(Cl)c2)CCc2ccccc21`, the growth with T-47D breast was 101%; with BT-549 breast it was 102%; in the experiment on MDA-MB-435 melanoma it was 96.6%; in the experiment on SW-620 colon, 56.4%; with MCF7 breast, 50.5%; in the experiment with HCT-116 colon it was 93%. Besides, the growth is 102% in the experiment on HCC-2998 colon and 87.9% in the experiment on KM12 colon.

Take `CCOC(=O)C(Br)=P(c1ccccc1)(c1ccccc1)c1ccccc1`: the growth with T-47D breast is 97.7%; with BT-549 breast, 117%; in the experiment with MDA-MB-435 melanoma, 98.6%; in the experiment with SW-620 colon it was 105%; with MCF7 breast, 111%; in the experiment on HCT-116 colon, 110%. Also, the growth in the experiment with HCC-2998 colon is 109%; in the experiment with KM12 colon it was 112%.

Regarding `COc1cc(C2=NN(C=O)C(c3cccc(Nc4ccnc5cc(Cl)ccc45)c3)C2)cc(OC)c1OC` (stereo not drawn), the growth was 63.2% in the experiment on T-47D breast; 61.5% with BT-549 breast; 84.5% with MDA-MB-435 melanoma; 88.6% in the experiment with SW-620 colon; 68.8% with MCF7 breast; 62.6% in the experiment on HCT-116 colon. For the same compound, the growth in the experiment on HCC-2998 colon was 107%; with KM12 colon, 91%.

As to `COc1ccc2c(c1)C(=Nc1cc(OC)c(OC)c(OC)c1)C(=O)N2`, the growth in the experiment with T-47D breast was 98.7%; with BT-549 breast, 99%; with MDA-MB-435 melanoma, 118%; in the experiment with SW-620 colon, 102%; in the experiment with MCF7 breast it was 105%; with HCT-116 colon it was 51%. The growth with HCC-2998 colon is 125%; in the experiment with KM12 colon, 105%.

On to `CCN(Cc1cccc(S(=O)(=O)[O-])c1)c1ccc(C(=C2C=CC(=[N+](CC)Cc3cccc(S(=O)(=O)O)c3)C=C2)c2ccccc2S(=O)(=O)O)cc1`, for which the growth with T-47D breast is 90.3%; in the experiment on BT-549 breast, 104%; in the experiment on MDA-MB-435 melanoma, 94.2%; in the experiment with SW-620 colon, 103%; in the experiment with MCF7 breast, 90.2%; with HCT-116 colon it was 95.1%. For the same compound, the growth was 97.8% in the experiment on HCC-2998 colon and 94.4% in the experiment with KM12 colon.

For the compound `O=C(Nc1ccc(Cl)cc1)Nc1nc2ccc(OC(F)(F)F)cc2o1`, the growth was 41.1% in the experiment with T-47D breast; 146% in the experiment on BT-549 breast; 112% with MDA-MB-435 melanoma; 98.4% with SW-620 colon; 76.6% in the experiment with MCF7 breast; 85% with HCT-116 colon. The growth with HCC-2998 colon is 140%; in the experiment with KM12 colon, 68.3%.

Take `CN(C)CCC(=O)Nc1ccc(-n2cc(-c3cccc(NC(=S)Nc4cccc(-c5cn(-c6ccc(NC(=O)CCN(C)C)cc6)nn5)c4)c3)nn2)cc1`: the growth is 69.1% in the experiment on T-47D breast; 81.6% in the experiment on BT-549 breast; 110% with MDA-MB-435 melanoma; 17.4% in the experiment with SW-620 colon; 5.07% (active) with MCF7 breast; 26.7% in the experiment with HCT-116 colon. For the same compound, the figures for the growth in the experiment with HCC-2998 colon and in the experiment with KM12 colon were 101% and 56.3%, respectively.

On to `CCOC(=O)CNC(=O)C1(NC(=O)CNC(=O)OCc2ccccc2)CCCC1`, for which the growth was 107% with T-47D breast; 98% with BT-549 breast; 95.6% with MDA-MB-435 melanoma; 110% in the experiment with SW-620 colon; 96.6% in the experiment with MCF7 breast; 101% with HCT-116 colon. For the same compound, the growth was 105% in the experiment with HCC-2998 colon and 108% in the experiment on KM12 colon.

Turning to `C=C1CC[C@@H]2[C@](C)(COC(C)=O)[C@H](OC(C)=O)CC[C@@]2(C)[C@@H]1CC(NCc1ccccc1)C1=CCOC1=O` (stereo partly drawn), the growth was 14.2% in the experiment on T-47D breast; 28.1% in the experiment with BT-549 breast; 27.9% in the experiment with MDA-MB-435 melanoma; 47.3% in the experiment on SW-620 colon; 29.8% with MCF7 breast; 42.3% with HCT-116 colon. The growth with HCC-2998 colon is 93.7%; with KM12 colon, 39.1%.

On to `Cc1sc2nc(N3CCCCC3)[nH]c(=O)c2c1C`, for which the growth is 84.2% in the experiment with T-47D breast; 99.1% with BT-549 breast; 103% in the experiment on MDA-MB-435 melanoma; 96.2% with SW-620 colon; 96.1% with MCF7 breast; 93.2% with HCT-116 colon. For the same compound, the growth was 98% in the experiment on HCC-2998 colon and 102% in the experiment on KM12 colon.

For `CCOC(=O)c1sc(NC(=O)COc2cccc(/C=C3\Cc4ccc(Cl)cc4C3=O)c2)nc1C`, the growth is 98.8% with T-47D breast; 115% in the experiment on BT-549 breast; 103% with MDA-MB-435 melanoma; 94.6% in the experiment on SW-620 colon; 54.3% in the experiment on MCF7 breast; 12.3% in the experiment on HCT-116 colon. Further, the growth in the experiment on HCC-2998 colon was -19.5% (active); in the experiment on KM12 colon, 103%.
